Measured values: PubChem BioAssay AID1259422 (The Scripps Research Institute Molecular Screening Center, 2018)
Where “and” joins values, the source holds several entries; their conditions need not be identical. Equal entries are not always repeated. Among all 640,000 compounds or so, about 9,300 (1.5%) were called active. Rule as the data show it: active = inhibition above about 32%; inactive = the rest. The entries come from a sample that favours actives as a whole.

Experiment: TEAD-YAP interaction inhibition, primary screen, TEAD-YAP interaction inhibitor project, luminescence, HEK-TIYL cells (AID 1259422);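 also: 0% = median of test compound wells and 100% = reference inhibitor wells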
Details: TEAD-Gal4/YAP UAS-luciferase luminescence, at 9.12 µM, stronger effect = higher value
In the case of COc1ccc2[nH]c(=O)c(CN(CCCO)Cc3nnnn3CC3CCCO3)cc2c1 (configuration not stated), the inhibition is reported as 5.17% (inactive). For COc1ccc(-c2c(Nc3cccc(C)c3)c(=O)c2=O)cc1, the inhibition was 4.83% (inactive). For O=C(O)c1cccc(-c2cnc3ccc(NCc4ccc(F)cc4)nn23)c1, the inhibition was -7.03% (inactive). For FC(F)(F)c1cccc(CNc2nc(N3CCN(c4ccccn4)CC3)nc3c2ncn3-c2ccsc2)c1, the inhibition was -7.69% (inactive). In the case of CN(C)c1cccc(Nc2nc(NCCN3CCOCC3)c3ncn(-c4ccccc4)c3n2)c1, the inhibition is reported as 3.8% (inactive). For O=C(c1cc(N2CCOCC2)nc2ccccc12)N1CCN(c2cccc(Cl)c2)CC1, the inhibition was -4.93% (inactive). For COC(=O)CSc1nnc(-c2cccc(OC)c2)n1C, the inhibition was 8.2% (inactive). With CC1CCc2sc(NC(=O)Cc3cccc4ccccc34)c(C#N)c2C1 (configuration not stated) the inhibition was 2.89% (inactive). In the case of C/C(=N\NC(=O)c1cccc(Br)c1)c1cc2ccc(O)cc2oc1=O, the inhibition is reported as -10.3% (inactive). For COc1ccc2c(c1)CC(C(=O)Nc1ccc(-c3cn[nH]c3)cc1O[C@H]1CCOC1)CO2 (some centres not stated), the inhibition was 22.3% (inactive). In the case of Cc1nn(C)c(C)c1NC(=O)c1c([N+](=O)[O-])cnn1C, the inhibition is reported as 4.42% (inactive). In the case of Cc1csc(C(C#N)C(=O)COC(=O)c2sc3cc(F)ccc3c2Cl)n1 (configuration not stated), the inhibition is reported as -0.66% (inactive). With N#Cc1ccccc1N=c1oc2ccccc2cc1-c1nc2ccccc2[nH]1 the inhibition was -44.7% (inactive). For CN(c1ccc2nc3ccccc3c(=O)n2n1)C1CCCCC1, the inhibition was 89.7% (active). For Cc1cc(NC(=O)Cc2nn(C)c(=O)c3ccccc23)ccc1Br, the inhibition was 4.56% (inactive). For CCCCOC(=O)C(C)Oc1ccc2c(=O)c(-c3ccc(Cl)cc3)coc2c1 (configuration not stated), the inhibition was -32.8% (inactive). In the case of c1cc(N2CCOCC2)n2ncc(-c3ccc4[nH]ccc4c3)c2n1, the inhibition is reported as 96.6% (active). In the case of O=c1c2c(nc3n1CCCCC3)sc1c(O)cccc12, the inhibition is reported as 92.2% (active). For COc1ccccc1-c1cc2nc(C)c(CCC(=O)Nc3ccccc3C(N)=O)c(C)n2n1, the inhibition was 12.4% (inactive). For COc1ccc(CCNc2ncnc3nc(-c4ccc(C(N)=O)cc4)[nH]c23)cc1, the inhibition was -4.01% (inactive). In the case of COc1ccc(C2CC(C(F)(F)F)n3ncc(C(=O)NCc4cccs4)c3N2)cc1OC (configuration not stated), the inhibition is reported as -29.4% (inactive). For COc1ccc(Cl)cc1S(=O)(=O)N1CCN(CC(=O)Nc2ccc(C(N)=O)cc2)CC1, the inhibition was 3.37% (inactive). In the case of Cc1[nH]n(-c2ccc([N+](=O)[O-])cc2)c(=O)c1C=NCCN1CCN(C(=O)/C=C/c2ccccc2)CC1, the inhibition is reported as 13.1% (inactive). In the case of Cc1c(C(=O)N2CCN(c3ccc(F)cc3)CC2)sc2ncnc(N(C)c3ccccc3)c12, the inhibition is reported as 6.56% (inactive). In the case of Cc1cccc(N2CCN(C(=O)c3ccc4c(c3)C(=O)N(CCC3=CCCCC3)C4=O)CC2C)c1 (configuration not stated), the inhibition is reported as -3.98% (inactive). In the case of CCNc1nc(NCCc2ccc(OC)cc2)c2ncn(Cc3ccc(C(F)(F)F)cc3)c2n1, the inhibition is reported as 12.1% (inactive). With O=C1NC(=S)S/C1=C/c1ccc(-c2ccc3c(c2)COC3=O)o1 the inhibition was -7.22% (inactive). With O=S(=O)(c1ccc(Br)c2ccccc12)N1CCN(Cc2ccccc2)CC1 the inhibition was 14.9% (inactive). In the case of CC(=O)Oc1ccc(C(=O)N(C(=O)c2ccc(OC(C)=O)cc2)c2cc(C)ccn2)cc1, the inhibition is reported as 47.4% (active). With Cc1cc(N2CCCC2)nc2ccc(NC(=S)NCC3CCCO3)cc12 (configuration not stated) the inhibition was -6.91% (inactive). For Cc1cccc(C(=O)OCC(=O)NC2CCCCC2C)c1O (configuration not stated), the inhibition was 7.9% (inactive). With COc1ccc(NC(=O)CN(c2cc(C(F)(F)F)ccc2Cl)S(=O)(=O)c2ccccc2)cc1 the inhibition was 56.2% (active). In the case of O=[N+]([O-])c1ccc(OCc2nnc(SCCN3CCOCC3)n2-c2ccccc2)cc1, the inhibition is reported as 3.41% (inactive). For COc1ccc(-c2csc(=Nc3ccccc3)n2C)cc1, the inhibition was -28.4% (inactive). For CN1CCN(c2ncnc3c2cnn3-c2ccc(Cl)c(Cl)c2)CC1, the inhibition was 32.8% (active). In the case of CCOc1ccc(CN2CCN(Cc3cc(OC)ccc3O)CC2)cc1, the inhibition is reported as 3.2% (inactive). For COc1cccc(/C=C(\C#N)c2nn(CCO)c(N)c2C#N)c1OCc1ccc(Cl)cc1Cl, the inhibition was 2.5% (inactive). For COc1ccc(/C=C(/NC(=O)c2ccco2)C(=O)Nc2cccc(O)c2)cc1, the inhibition was 0.64% (inactive). With O=C(Cc1ccccc1)NC(c1ccc(Cl)cc1)c1ccc2cccnc2c1O (configuration not stated) the inhibition was 82.5% (active). With OC[C@@H]1CCCN1c1ccnc2c(-c3ccc4c(c3)OCO4)cnn12 the inhibition was 55.2% (active). In the case of CCOCCCNC(=O)C1CCC(=O)N1C1CCCCC1 (configuration not stated), the inhibition is reported as -0.7% (inactive). For FC(F)(F)c1ccc(Cn2cnc3c(NCc4cccc(C(F)(F)F)c4)nc(Nc4ccc(N5CCOCC5)cc4)nc32)cc1, the inhibition was 2.31% (inactive). For COC(=O)C(C)n1cnc2sc(-c3ccccc3)cc2c1=O (configuration not stated), the inhibition was -25.2% (inactive). In the case of O=C(Nc1ccc(Cl)c(Cl)c1)c1ccc(C(=O)Nc2ccc(Cl)c(Cl)c2)cc1, the inhibition is reported as -3.3% (inactive). For O=C(c1ccccc1F)N1CCc2nnc(Cc3ccccc3)n2CC1, the inhibition was 6.95% (inactive). For O=C(Nc1ccc(Br)cn1)c1ccccc1Cl, the inhibition was -0.48% (inactive). For C=CCSc1nnc2c3ccccc3n(CCc3ccccc3)c2n1, the inhibition was 41.4% (active). With COc1ccc(/C=C2\SC(=O)N(Cc3ccc(C(=O)O)cc3)C2=O)cc1 the inhibition was 1.76% (inactive). With C/C(=N\NC(=O)c1ccc(CSc2nc(C)cc(C)n2)cc1)c1ccccc1O the inhibition was 10.2% (inactive). In the case of O=C(NNc1ccc([N+](=O)[O-])cc1[N+](=O)[O-])c1cc2ccccc2cc1O, the inhibition is reported as 8.71% (inactive). With Cc1ccc2[nH]c3c(c2c1)CCCC3NC=O (configuration not stated) the inhibition was 5.42% (inactive). For CCOc1ccccc1CN1CCOc2ccc(C(O)c3cccnc3)cc2C1 (configuration not stated), the inhibition was 5.37% (inactive). In the case of Fc1ccc(C2=Nc3ccc(F)cc3C(C3CC3)=NN2)cc1, the inhibition is reported as -2.31% (inactive). For CN(Cc1ccccc1)CC(O)COc1ccc(CNCCN2CCCCC2)cc1 (configuration not stated), the inhibition was 3.88% (inactive). For O=C(Cc1cccc2ccccc12)Nc1ccccc1-c1nc2ccccc2s1, the inhibition was 4.57% (inactive). With Cc1cc(C)cc(C(=O)NCC(=O)OCC(=O)NC(N)=O)c1 the inhibition was 1.58% (inactive). For c1ccc(Nc2nc3ncnc(NCc4cccnc4)c3[nH]2)cc1, the inhibition was -5.96% (inactive). With Cc1ccc2cc(C#N)c(SCC(=O)N3CC(=O)Nc4ccccc43)nc2c1C the inhibition was 63.3% (active). For CN(C)c1ccc(C=NCC(O)CN=Cc2ccc(N(C)C)cc2)cc1 (configuration not stated), the inhibition was 3.49% (inactive). With Cc1cccc(-n2nc3c(c2NC(=O)c2ccc4c(c2)OCO4)CSC3)c1C the inhibition was 3.84% (inactive). With CCOc1ccc(C2C(C#N)=C(N)N(c3cccc(C)c3)C3=C2C(=O)CC(C)(C)C3)cc1 (configuration not stated) the inhibition was 56.6% (active). For COc1cc(/C=C2/SC(=Nc3ccccc3Cl)NC2=O)cc(OC)c1OC, the inhibition was -2.07% (inactive). In the case of CC1CN(CCC(=O)N2CCCN(C3Cc4ccccc4C3)CC2)Cc2ccccc2O1 (configuration not stated), the inhibition is reported as -10.5% (inactive). For Cn1c(=O)[nH]c(=O)c2c1nc(N(CCO)Cc1ccccc1)n2Cc1ccccc1Cl, the inhibition was -2.54% (inactive). In the case of CC(C)C(=O)N=C1N=C2C=CC(Cl)=CN2Cc2ccccc21, the inhibition is reported as -43.4% (inactive). For COc1ccccc1N/C=C/C(=O)c1ccc(OC)c(OC)c1, the inhibition was -24% (inactive) and -18.3% (inactive). With O=c1cc(-c2ccccc2)sc2ccc(Cl)cc12 the inhibition was -23.1% (inactive). For COc1ccc(OC(C)C(=O)Nc2cccc(Br)c2)cc1 (configuration not stated), the inhibition was 5.3% (inactive). With COc1ccc(C(=O)O)cc1NC(=S)NC(=O)c1ccccc1 the inhibition was -6.39% (inactive). In the case of COc1cccc(/C=N/NC(=O)c2ccccc2I)c1O, the inhibition is reported as 13.4% (inactive). With O=C(CNC(=O)c1ccco1)N/N=C/c1ccc(F)cc1 the inhibition was 2.91% (inactive). For O=C(Cc1ccsc1)N1CCC2(CC1)CC2C(=O)N1CCN(Cc2ccccc2)CC1 (configuration not stated), the inhibition was 7.69% (inactive). For Fc1ccc(CNc2ccnc3c(-c4ccsc4)cnn23)cc1, the inhibition was -14.1% (inactive). With FC(F)(F)c1ccc(Cn2cnc3c(NCc4nc5ccccc5[nH]4)nc(Cl)nc32)cc1 the inhibition was -2.85% (inactive). In the case of Clc1ccc(CN2CCN(/N=C/c3c(Cl)nc4ccccn34)CC2)cc1, the inhibition is reported as 35.3% (active). For Oc1ccc(CCNc2nc(NCCN3CCOCC3)nc3c2ncn3-c2ccsc2)cc1, the inhibition was 34.3% (active). In the case of COc1ccc(S(=O)(=O)CCC(=O)Nc2ccc(C)cc2Br)cc1, the inhibition is reported as -9.1% (inactive). For COc1ccc(-c2nc(NCCOc3ccccc3)nc(OC)n2)cc1, the inhibition was -21.8% (inactive). With Cc1ccc(Nc2nc3nonc3nc2NNc2ccccc2)cc1Cl the inhibition was -9.84% (inactive). For COc1ccc(/C=N/NC(=O)COc2ccc(Cl)cc2Br)cc1OC, the inhibition was 8.94% (inactive). In the case of COc1cccc(C2=CC(c3cccc(OC)c3)n3ncnc3N2)c1 (configuration not stated), the inhibition is reported as 39.1% (active). In the case of CN1C(C)(C)CC(N(C)S(C)(=O)=O)CC1(C)C, the inhibition is reported as -1.45% (inactive). For COc1ccc(/C=C2\C(=O)N(c3ccc(Cl)c(C(=O)O)c3)N=C2C)cc1Br, the inhibition was 0.17% (inactive). In the case of CC(C)C(=O)NCC1CCC2(CCN(Cc3ccc4ccccc4c3)CC2)O1 (configuration not stated), the inhibition is reported as 9.09% (inactive). In the case of COc1cc(C(=O)Nc2ccc(C(C)=O)cc2)c2ccccc2n1, the inhibition is reported as 47.1% (active). For O=C(c1cc(-c2ccncc2)nc2ccccc12)N1CCN(c2ccccc2)CC1, the inhibition was 57% (active). In the case of COc1cccc(-c2nnc(SCC(=O)Nc3ccccc3)n2-n2cccc2)c1, the inhibition is reported as 47.3% (active). With O=C(O)CCCCCN1C(=O)/C(=C\c2cccs2)SC1=S the inhibition was 28.4% (inactive). For COC(CNc1cc(-c2cccc(C(F)(F)F)c2)nc(-c2ccncc2)n1)OC, the inhibition was 14.2% (inactive). With COc1cc(OC)cc(C(=O)N/N=C(\C)CC(=O)NC2CCCCCCC2)c1 the inhibition was 54.5% (active). For O=C(O)C1CCCCC1C(=O)N1CCN(c2nc(-c3ccccc3Cl)c3cc(Br)ccc3n2)CC1 (configuration not stated), the inhibition was -2.46% (inactive). For Cc1ccc(F)cc1NC(=O)Cc1nn(C)c(=O)c2ccccc12, the inhibition was 29.9% (inactive).
